Measured values: PubChem BioAssay (NCI)
Several values for one entry are separate records, joined by “and”; a condition that tells them apart may be missing. Equal entries are not always repeated. The panel holds about 83,000 compounds, 20% with a hit somewhere; the sample as a whole holds those more often.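 Step 1: grow cells in 96-well plates. Step 2: add test compound at a single concentration. Step 3: incubate 48 h. Step 4: record percent growth.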 Values without a mark were called inactive. Activity calls are given as the source filed them. Rule for the calls: active = growth percent below 10; inactive = the rest.

The compounds below were run on MDA-MB-468 breast (assay: NCI-60 one-dose screen, 48 h (100 = growth as untreated, 0 = no growth, -100 = all killed)). Conditions: 10 µM unless noted.

Row | SMILES | growth
1 | COc1ccc(F)cc1/C=C/C(=O)/C=C(/C=C/c1cc(F)ccc1OC)OB(F)F | 31.5%
2 | O=C1/C(=C/c2cccc(Br)c2)COc2ccc(O)c(O)c21 | -47.5% (active)
3 | Clc1cccc(-c2cc(-c3ccc4c(c3)OCCO4)[nH]n2)c1 | 6.54% [25 µM] (active)
4 | O=c1[nH]c2ccccc2n2cc3cccnc3c12 | -5.08% (active)
5 | CCCCCCCCCCCCCCCCCCOc1ccccc1CCCOP(=O)(O)OCC[N+](C)(C)C | 77.3%
6 | O=C(CCNCc1ccccc1)c1ccccc1 | 98.2%
7 | CC1=C(C(=O)Nc2ccc(F)cc2)C(c2ccc(C)cc2)C2=C(CC(C)(C)CC2=O)N1 (stereo not given) | 84.7%
8 | CC(=O)n1c(-c2ccc(Cl)cc2)nc2c(c1=O)C(c1ccc(Cl)cc1)c1sc3c(Cl)cccc3c1O2 (stereo not given) | 5.06% (active)
9 | Nc1nc(N)c2c(n1)NC1(C=C(O)c3ccccc31)C1=C(N2)c2ccccc2C1=O (stereo not given) | 127%
10 | Oc1ccc(CN2CCC(N3CCCCC3)CC2)c2cccnc12 | 23.9%
11 | O=C(Nc1ccc(Cl)cc1)Nc1nc2ccc([N+](=O)[O-])cc2s1 | -36.7% (active)
12 | CSc1ccc(SC2c3ccc(C)cc3Oc3nc(N)c(C#N)c(N)c32)cc1 (stereo not given) | -75.8% (active)
13 | O=C(Nc1cccc2c1CCCC2)c1cc2ccccc2cc1O | 33.8%
14 | CCC1(C(C)C)NC(=O)NC1=O (stereo not given) | 98.5%
15 | O=C1Nc2cc(OC(F)(F)F)ccc2Oc2ccc(-c3ccnc(N4CCNCC4)c3)cc21 | -79.4% (active)
16 | Cc1cc(C)c2c(Nc3ncnc4c3sc3nc(C)cc(C)c34)n[nH]c2n1 | 92.2%
17 | CCCCCN(CCCCC)CC(O)c1cc2c(c3ccccc13)CCCC2 (stereo not given) | 72.1% and 81.2%
18 | O=C(N/N=C/c1c[nH]c2ccccc12)c1cc(-c2ccccc2)on1 | 94.9%
19 | CC(CCC#N)(CCC#N)C(=O)c1ccccc1 | 106%
20 | O=C(O)c1cccc2c1C(=O)N(c1ccc3c(c1)Cc1ccccc1-3)C2=O | 107%

Row | SMILES | growth
21 | O=C(c1ccccc1)c1c(/C=C/c2ccc(Cl)cc2)nc2ccccc2c1/C=C/c1cccs1 | 94.3%
22 | O=C(Cc1ccccn1)C(F)(F)C(F)(F)C(F)(F)F | 115%
23 | Cn1c(=O)c2c3c(oc2c2ccccc21)C(=O)c1ccccc1C3=O | -9.91% (active)
24 | CCc1n(Cc2ccc3ccccc3c2)cc[n+]1Cc1ccc2ccccc2c1 | -22.9% (active)
25 | O=C(Nc1cccc2[nH]c(C(F)(F)F)nc12)c1ccc(-n2cnnn2)cc1 | 80%
26 | COc1cc2ncnc(Nc3ccc4c(cnn4C(=O)Nc4ccccc4)c3)c2cc1OC | 52%
27 | COc1ccc2[nH]cc(/C=N/Nc3nc4ccccc4s3)c2c1 | 40.6%
28 | COc1ccccc1NC(=O)OCC12COCN1COC2 | 101%
29 | O=C(Nc1ccccc1)OCC1OCOC(COC(=O)Nc2ccccc2)C1OC(=O)Nc1ccccc1 (stereo not given) | -1.51% (active)
30 | FC(F)(F)c1ccc(-c2cn3nc(-c4c[nH]c5ccc(Br)cc45)sc3n2)cc1 | 103%
31 | NC(CCl)=NCC12CC3CC(CC(C3)C1)C2 | -31.3% (active)
32 | COc1ccc(NC(=O)c2ccc3c(c2)nc(-c2ccc(Cl)cc2)n3-c2cc(C(C)(C)C)[nH]n2)cc1 | 87.5%
33 | CCCN=C(N)c1ccc(NC(=O)c2ccc(C(=O)Nc3ccc(C(N)=NCCC)cc3)cc2)cc1 | 67.1%
34 | CCOC(=O)c1cnc2c(C)cc(C)cc2c1NCCCN(C)C | 16.5%
35 | Cc1ccc(N=C2CSc3nnc(-c4csc5c4CCCC5)n3N2)cc1 | 17%
36 | COc1cc2c(c(OC)c1OC)CCC(c1cccc(C(=O)Nc3cccc(Br)c3)c1)O2 (stereo not given) | 58.6%
37 | COc1ccc(C2C3=C(COC3=O)N(CCO)c3cc4c(cc32)OCCO4)cc1 (stereo not given) | 32.9%
38 | CCCCCCCC/C=C/CCCCCCCC1=NC(C)(C)CN1c1ccccc1 | 85.7%
39 | NC(=S)NNC1CCCCC1 | 99%
40 | COC(=O)[C@]12CC[C@@H](C)[C@H](C)[C@@H]1C1=CC[C@@H]3[C@@]4(C)C[C@@H](O)OC[C@](C)(C=O)C4C(=O)C[C@@]3(C)[C@]1(C)CC2 (stereo not given in full) | -0.84% (active)
